We go through eight compounds from PubChem BioAssay (EPA / NIEHS).

Assay [1] addresses Nuclear respiratory factor 1 (Homo sapiens) (UniProt Q16656). Nature of the assay: ATG_NRF1_CIS: Attagene CIS-FACTORIAL HepG2 Assay for human Nuclear Respiratory Factor 1 (NRF1) Orphan Gene (AID 2282987). Particulars: HepG2 NRF1 cis-element reporter, Attagene multiplex; actives raise or lower the signal. An outline of the steps:
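Human hepatoma HepG2 cells carrying transfected promoter-regulated reporter units were incubated with test chemicals for 24 h. Reporter transcripts were measured by RT-PCR plus capillary electrophoresis, and endpoints derived by bidirectional fitting with DMSO as baseline.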

Assay [2] can be described thus: ATG_NFI_CIS: Attagene CIS-FACTORIAL HepG2 Assay for human Nuclear Factor I (NFI) (AID 2282989). Particulars: HepG2 cis-regulatory reporter, NFI response element transcription; actives raise or lower the signal. The procedure, abridged: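 Endogenous TF activity in HepG2 cells transiently transfected with cis-element-driven multiplexed reporter units, read 24 h after dosing. Reporter mRNA quantified by RT-PCR, 6-FAM labelling, HpaI digestion and capillary electrophoresis; bidirectional fit versus DMSO.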

The target of assay [3] is Myc proto-oncogene protein (Homo sapiens) (UniProt P01106). The assay is described as follows: ATG_Myc_CIS: Attagene CIS-FACTORIAL HepG2 Assay for human Myelocytomatosis (Myc) Proto-Oncogene Transcription Factor (AID 2282990). Particulars: HepG2, Attagene cis-reporter transcription factor activity; actives raise or lower the signal. An outline of the steps: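 Cells of the HepG2 human liver line bear multiple cis-driven reporter transcription units. Reporter mRNA after 24 h exposure is reverse-transcribed, amplified, labelled and resolved by capillary electrophoresis, with gain- or loss-of-signal fitting relative to DMSO.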

Assay [4] can be described thus: ATG_NF_kB_CIS: Attagene CIS-FACTORIAL HepG2 Assay for human Nuclear Factor Kappa B (NF-kB) (AID 2282991). As to conditions: HepG2 Attagene cis-factorial NF-kB reporter mRNA; actives raise or lower the signal. An outline of the steps:
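Multiplexed cis-reporter assay in transiently transfected HepG2. 24 h treatment; RNA isolated, RT-PCR, labelled fragments resolved by CE. DMSO baseline.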

Assay [5] can be described thus: ATG_NRF2_ARE_CIS: Attagene CIS-FACTORIAL HepG2 Assay for human Nuclear Factor Erythroid 2 Related Factor 2 (NFR2) response to Antioxidant Response Elements (ARE) (AID 2282992).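 For AC50: reporter mRNA level measured by RT-PCR and capillary electrophoresis fluorescence.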 As to conditions: HepG2 Attagene ARE/NRF2 reporter, transcription factor activity; actives raise or lower the signal. The procedure, abridged: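 Cis-factorial assay: transfected HepG2 reporter library, 24 h dosing, mRNA readout via RT-PCR/CE; DMSO-referenced bidirectional analysis.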

Assay [6] is described as follows: ATG_Oct_MLP_CIS: Attagene CIS-FACTORIAL HepG2 Assay for human Octamer-Binding Transcription Factor (Oct) (AID 2282993). Particulars: HepG2 Attagene cis-factorial Oct reporter, mRNA; actives raise or lower the signal. The procedure, abridged:
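HepG2 cells transiently transfected with cis-element-driven reporter transcription units (endogenous TF activity); 24 h compound exposure. Reporter mRNA quantified by RT-PCR, 6-FAM labelling, HpaI digestion and capillary electrophoresis; bidirectional fit versus DMSO baseline.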

Assay [7] is described as follows: BSK_3C_TissueFactor: BioMAP Diversity Plus: 3C Assay for Tissue Factor Biomarker Activity (AID 2282997). As to conditions: BioMAP 3C HUVEC, tissue factor biomarker readout; actives raise or lower the signal. The procedure, abridged:
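Human vascular primary cells (umbilical vein endothelium) received test chemical; Tissue Factor was determined by ELISA at 24 h, and both gain and loss of signal versus DMSO were fitted.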

The nature of assay [8]: BSK_3C_uPAR: BioMAP Diversity Plus: 3C Assay for Urokinase-type plasminogen activator receptor (uPAR) Biomarker Activity (AID 2282998). As to conditions: BioMAP 3C HUVEC, uPAR biomarker ELISA; actives raise or lower the signal. The procedure, abridged:
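Primary human umbilical vein endothelial cells, 3C system; surface uPAR measured by ELISA 24 h after dosing. Cytotoxicity via SRB total protein in parallel cultures; bidirectional fit against DMSO.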
In general terms: ELISA stands for enzyme-linked immunosorbent assay.

Assay [9] is described as follows: BSK_4H_Eotaxin3: BioMAP Diversity Plus: 4H Assay for Eotaxin 3 Biomarker Activity (AID 2283000).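 Note: CCL26 protein level quantified by ELISA in parallel with SRB cytotoxicity check.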 As to conditions: primary human endothelial cells (HUVEC); actives raise or lower the signal. The procedure, abridged: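 Readout is Eotaxin-3 (CCL26) level by ELISA in primary human umbilical vein endothelial cells harvested 24 h after chemical exposure; activity fitted in both directions against DMSO control.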

The target in assay [10] is human Peroxisome Proliferator-activated Receptor delta (PPARd), PPARD (gene 5467) (UniProt Q03181). The assay is described as follows: ATG_PPARd_TRANS: Attagene TRANS-FACTORIAL HepG2 Assay for human Peroxisome Proliferator-activated Receptor delta (PPARd) (AID 2283002; active = hit-call score of the fitted dose curve at least 0.9, where 1 is the maximum). An outline of the steps: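 Cell-based TRANS reporter: HepG2, transient MRTU transfection, 24 h exposure. Readout = reporter mRNA (RT-PCR/CE, 6-FAM). Gain-of-signal fit vs DMSO control.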

Read-out in assay [11]: Intercellular Adhesion Molecule 1 (ICAM1), ICAM1 (gene 3383)
The assay is described as follows: BSK_3C_ICAM1: BioMAP Diversity Plus: 3C Assay for Intercellular Adhesion Molecule 1 (ICAM1) Biomarker Activity (AID 2283003). Particulars: primary human endothelial cells (HUVEC); actives raise or lower the signal. An outline of the steps: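 HUVEC primary cells stimulated under 3C conditions; ICAM1 measured by ELISA 24 h after compound dosing. Curves fitted bidirectionally against the DMSO baseline. Overt cytotoxicity checked by SRB staining of parallel cultures.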

Assay [12] has as its target Retinoic acid receptor alpha (Homo sapiens) (UniProt P10276). Nature of the assay: ATG_RARa_TRANS: Attagene TRANS-FACTORIAL HepG2 Assay for human Retinoic Acid Receptor alpha (RARa) (AID 2283005; active = hit-call score of the fitted dose curve at least 0.9, where 1 is the maximum). The procedure, abridged: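 Reporter transcripts, measured by RT-PCR with fluorescent labeling and capillary electrophoresis after 24 h dosing, reflect activity of an exogenous human RARa–GAL4 fusion in transiently transfected HepG2. Fitted for increase relative to DMSO.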

Assay [13] is described as follows: BSK_3C_Proliferation: Cell Proliferation Assessment in the BioMAP Diversity Plus: 3C Assay (AID 2283006).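 For AC50: potency may reflect either rise or fall in cell number versus DMSO.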 Particulars: primary human endothelial cells (HUVEC). An outline of the steps: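 Subconfluent HUVEC (3C system) cultured with chemical; relative cell number read at 48 h by sulforhodamine B total-protein staining (0.1% SRB after 10% TCA fixation, 560 nm). Bidirectional fit relative to DMSO.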

Assay [14] deals with Peroxisome proliferator-activated receptor gamma (Homo sapiens) (UniProt P37231). The assay is described as follows: ATG_PPARg_TRANS: Attagene TRANS-FACTORIAL HepG2 Assay for human Peroxisome Proliferator-activated Receptor-gamma (PPARg) (AID 2283007; active = hit-call score of the fitted dose curve at least 0.9, where 1 is the maximum). An outline of the steps: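 Human hepatoma HepG2, transient MRTU transfection, 24 h treatment. mRNA reporter signal by RT-PCR plus capillary electrophoresis, fluorescence detection; fitted for increase over DMSO negative control.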

For assay [15], the target named is Nuclear receptor subfamily 1 group I member 2 (Homo sapiens) (UniProt O75469). Nature of the assay: ATG_PXR_TRANS: Attagene TRANS-FACTORIAL HepG2 Assay for human Pregnane X Receptor (PXR) (AID 2283008; active = hit-call score of the fitted dose curve at least 0.9, where 1 is the maximum). The procedure, abridged: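 Fluorescence intensity of FAM-labelled, HpaI-digested reporter amplicons, separated by capillary electrophoresis, quantifies induction. HepG2 cells with PXR-Gal4 trans-reporter system were exposed 24 h; DMSO defines baseline.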

The target of assay [16] is Cellular tumor antigen p53 (Homo sapiens) (UniProt P04637). Nature of the assay: ATG_p53_CIS: Attagene CIS-FACTORIAL HepG2 Assay for human p53 Transcription Factor (AID 2282994). As to conditions: HepG2 p53 cis-element reporter, Attagene mRNA; actives raise or lower the signal. The procedure, abridged:
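Using HepG2 hepatoma cells carrying cis-acting multiplexed reporters, mRNA induction is detected after a 24 h exposure. Gain- and loss-of-signal responses are fitted relative to DMSO-treated cells.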

Assay [17] is described as follows: BSK_3C_VCAM1: BioMAP Diversity Plus: 3C Assay for Vascular cell adhesion molecule 1 (VCAM1) Biomarker Activity (AID 2282999). Particulars: BioMAP 3C HUVEC, VCAM1 ELISA, cytokine-stimulated; actives raise or lower the signal. An outline of the steps:
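Endothelial cells from human umbilical vein are treated with test chemical. At 24 h, VCAM-1 is measured by ELISA, and responses in either direction are fitted relative to DMSO.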

Assay [18] has as its target human Retinoic Acid Receptor beta (RARb), RARB (gene 5915) (UniProt P10826). The assay is described as follows: ATG_RARb_TRANS: Attagene TRANS-FACTORIAL HepG2 Assay for human Retinoic Acid Receptor beta (AID 2283004; active = hit-call score of the fitted dose curve at least 0.9, where 1 is the maximum). An outline of the steps: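 Readout is reporter mRNA induction: RNA reverse-transcribed, PCR-amplified, FAM-labelled, HpaI-cut and resolved by capillary electrophoresis. Transiently transfected HepG2 cells carrying exogenous NR–Gal4 chimeras were dosed for 24 h; activity fitted upward relative to DMSO.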

Assay [19] has as its target human Retinoic Acid Receptor gamma (RARg), RARG (gene 5916) (UniProt P13631). Nature of the assay: ATG_RARg_TRANS: Attagene TRANS-FACTORIAL HepG2 Assay for human Retinoic Acid Receptor gamma (RARg) (AID 2283009; active = hit-call score of the fitted dose curve at least 0.9, where 1 is the maximum). An outline of the steps:
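HepG2 transiently transfected with GAL4-UAS reporter units and chimeric NR-Gal4 constructs; 24 h compound exposure. Reporter mRNA quantified by RT-PCR, FAM labeling, HpaI digestion and capillary electrophoresis; gain-of-signal versus DMSO.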

Assay [20] concerns the target human Peroxisome Proliferator-activated Receptor alpha (PPARa), PPARA (gene 5465) (UniProt Q07869). Nature of the assay: ATG_PPARa_TRANS: Attagene TRANS-FACTORIAL HepG2 Assay for human Peroxisome Proliferator-activated Receptor alpha (PPARa) (AID 2283001; active = hit-call score of the fitted dose curve at least 0.9, where 1 is the maximum;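 for AC50: potency for gain of reporter signal over DMSO so agonist or activator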). An outline of the steps:
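Read-out is fluorescence of reporter cDNA fragments resolved by capillary electrophoresis after RT-PCR. Human HepG2 liver cells carried transfected PPARa-Gal4 chimera and GAL4-UAS reporter units, treated 24 h; activity scored as increase over DMSO.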

Records with an inconclusive call do not appear. Where a structure was tested more than once in an assay, its records may differ in their call. The source made the active and inactive calls. Rule for the calls, unless noted: active = hit-call score of the fitted dose curve at least 0.9, where 1 is the maximum; inactive = score below 0.9.

Myc proto-oncogene protein (Homo sapiens), sequence (P01106 whole entry, looked up): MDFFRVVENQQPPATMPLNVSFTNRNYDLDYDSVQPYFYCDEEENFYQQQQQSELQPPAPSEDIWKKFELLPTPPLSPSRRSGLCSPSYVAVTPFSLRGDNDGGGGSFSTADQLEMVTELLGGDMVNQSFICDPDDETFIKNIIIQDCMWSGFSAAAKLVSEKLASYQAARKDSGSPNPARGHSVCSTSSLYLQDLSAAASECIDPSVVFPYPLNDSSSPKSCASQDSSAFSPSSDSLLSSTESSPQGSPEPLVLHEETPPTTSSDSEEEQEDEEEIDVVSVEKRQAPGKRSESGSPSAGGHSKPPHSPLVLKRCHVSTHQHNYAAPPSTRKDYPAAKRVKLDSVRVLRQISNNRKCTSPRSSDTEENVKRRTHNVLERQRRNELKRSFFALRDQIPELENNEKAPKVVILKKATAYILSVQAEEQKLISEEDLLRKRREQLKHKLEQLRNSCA
human Retinoic Acid Receptor beta (RARb), RARB (gene 5915), sequence (P10826 whole entry, looked up, the tested form may be a part): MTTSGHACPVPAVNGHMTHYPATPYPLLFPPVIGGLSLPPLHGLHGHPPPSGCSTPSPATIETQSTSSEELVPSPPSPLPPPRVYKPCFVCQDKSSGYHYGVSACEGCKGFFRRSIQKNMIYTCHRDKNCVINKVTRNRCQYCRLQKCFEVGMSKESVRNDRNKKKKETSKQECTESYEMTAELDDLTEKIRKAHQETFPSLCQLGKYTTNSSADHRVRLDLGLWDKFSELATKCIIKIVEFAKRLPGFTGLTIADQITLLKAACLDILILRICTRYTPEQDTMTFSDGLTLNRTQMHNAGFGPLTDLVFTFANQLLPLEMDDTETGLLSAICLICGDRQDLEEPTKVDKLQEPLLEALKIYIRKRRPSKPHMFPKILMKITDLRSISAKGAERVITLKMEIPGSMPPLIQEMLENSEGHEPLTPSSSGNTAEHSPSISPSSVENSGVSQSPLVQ
Cellular tumor antigen p53 (Homo sapiens), sequence (P04637 whole entry, looked up): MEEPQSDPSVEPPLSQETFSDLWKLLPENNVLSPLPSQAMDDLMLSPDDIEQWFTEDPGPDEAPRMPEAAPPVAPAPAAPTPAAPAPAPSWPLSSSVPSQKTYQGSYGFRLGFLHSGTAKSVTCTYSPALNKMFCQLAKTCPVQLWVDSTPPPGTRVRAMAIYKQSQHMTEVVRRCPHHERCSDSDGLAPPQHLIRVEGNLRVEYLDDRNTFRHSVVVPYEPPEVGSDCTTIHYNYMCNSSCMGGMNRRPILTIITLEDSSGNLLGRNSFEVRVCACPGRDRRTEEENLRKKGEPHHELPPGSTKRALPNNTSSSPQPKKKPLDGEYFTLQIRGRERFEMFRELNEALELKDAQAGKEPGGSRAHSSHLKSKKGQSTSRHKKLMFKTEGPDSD
human Retinoic Acid Receptor gamma (RARg), RARG (gene 5916), sequence (P13631 whole entry, looked up, the tested form may be a part): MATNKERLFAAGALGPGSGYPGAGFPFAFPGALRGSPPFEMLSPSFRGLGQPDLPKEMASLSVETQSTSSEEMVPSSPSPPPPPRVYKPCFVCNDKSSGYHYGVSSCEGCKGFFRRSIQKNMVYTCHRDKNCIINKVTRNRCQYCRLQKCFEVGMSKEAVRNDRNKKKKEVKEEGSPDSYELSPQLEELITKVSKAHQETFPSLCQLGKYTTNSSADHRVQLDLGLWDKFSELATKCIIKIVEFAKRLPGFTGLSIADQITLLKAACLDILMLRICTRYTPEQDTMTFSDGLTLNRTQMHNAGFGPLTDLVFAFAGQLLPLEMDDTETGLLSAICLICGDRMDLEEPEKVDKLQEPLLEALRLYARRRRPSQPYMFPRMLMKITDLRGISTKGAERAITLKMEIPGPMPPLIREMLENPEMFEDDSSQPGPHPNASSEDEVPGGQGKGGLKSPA
Peroxisome proliferator-activated receptor gamma (Homo sapiens), sequence (P37231 whole entry, looked up): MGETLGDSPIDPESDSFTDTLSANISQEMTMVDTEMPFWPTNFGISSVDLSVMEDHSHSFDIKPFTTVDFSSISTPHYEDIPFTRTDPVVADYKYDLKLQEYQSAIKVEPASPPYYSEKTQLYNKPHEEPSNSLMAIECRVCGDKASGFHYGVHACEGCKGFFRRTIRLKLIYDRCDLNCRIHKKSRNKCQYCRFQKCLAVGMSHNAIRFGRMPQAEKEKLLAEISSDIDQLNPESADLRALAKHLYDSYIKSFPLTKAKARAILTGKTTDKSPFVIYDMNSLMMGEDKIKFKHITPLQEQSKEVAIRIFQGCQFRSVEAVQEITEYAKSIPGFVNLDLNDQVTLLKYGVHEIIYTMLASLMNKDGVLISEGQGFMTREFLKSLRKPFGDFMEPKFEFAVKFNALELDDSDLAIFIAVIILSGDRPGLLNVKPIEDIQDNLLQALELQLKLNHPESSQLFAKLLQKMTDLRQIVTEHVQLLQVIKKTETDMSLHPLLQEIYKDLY
human Peroxisome Proliferator-activated Receptor alpha (PPARa), PPARA (gene 5465), sequence (Q07869 whole entry, looked up, the tested form may be a part): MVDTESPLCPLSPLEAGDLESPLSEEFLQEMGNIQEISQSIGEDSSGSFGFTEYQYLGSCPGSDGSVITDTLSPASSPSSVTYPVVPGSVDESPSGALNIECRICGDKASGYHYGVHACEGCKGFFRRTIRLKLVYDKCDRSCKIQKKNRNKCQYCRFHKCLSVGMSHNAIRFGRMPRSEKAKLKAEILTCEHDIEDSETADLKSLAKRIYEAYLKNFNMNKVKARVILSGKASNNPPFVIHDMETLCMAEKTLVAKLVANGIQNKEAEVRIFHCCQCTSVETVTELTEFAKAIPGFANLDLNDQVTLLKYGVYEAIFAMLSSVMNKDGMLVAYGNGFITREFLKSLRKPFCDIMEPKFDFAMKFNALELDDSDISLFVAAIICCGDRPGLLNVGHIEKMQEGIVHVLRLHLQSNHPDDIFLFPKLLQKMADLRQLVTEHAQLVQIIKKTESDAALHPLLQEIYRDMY
Nuclear receptor subfamily 1 group I member 2 (Homo sapiens), sequence (O75469 whole entry, looked up, the tested form may be a part): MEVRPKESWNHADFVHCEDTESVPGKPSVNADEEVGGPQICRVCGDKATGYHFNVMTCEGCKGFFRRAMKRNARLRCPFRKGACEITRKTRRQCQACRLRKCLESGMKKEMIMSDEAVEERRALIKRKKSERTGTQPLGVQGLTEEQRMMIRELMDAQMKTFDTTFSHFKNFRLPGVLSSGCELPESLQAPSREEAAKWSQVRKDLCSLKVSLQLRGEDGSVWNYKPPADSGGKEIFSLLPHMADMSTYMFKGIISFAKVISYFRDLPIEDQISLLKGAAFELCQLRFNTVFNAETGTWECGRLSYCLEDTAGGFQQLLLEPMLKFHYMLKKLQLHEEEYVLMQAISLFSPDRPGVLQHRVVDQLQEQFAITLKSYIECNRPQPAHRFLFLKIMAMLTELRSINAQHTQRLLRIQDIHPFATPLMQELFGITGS
Retinoic acid receptor alpha (Homo sapiens), sequence (P10276 whole entry, looked up, the tested form may be a part): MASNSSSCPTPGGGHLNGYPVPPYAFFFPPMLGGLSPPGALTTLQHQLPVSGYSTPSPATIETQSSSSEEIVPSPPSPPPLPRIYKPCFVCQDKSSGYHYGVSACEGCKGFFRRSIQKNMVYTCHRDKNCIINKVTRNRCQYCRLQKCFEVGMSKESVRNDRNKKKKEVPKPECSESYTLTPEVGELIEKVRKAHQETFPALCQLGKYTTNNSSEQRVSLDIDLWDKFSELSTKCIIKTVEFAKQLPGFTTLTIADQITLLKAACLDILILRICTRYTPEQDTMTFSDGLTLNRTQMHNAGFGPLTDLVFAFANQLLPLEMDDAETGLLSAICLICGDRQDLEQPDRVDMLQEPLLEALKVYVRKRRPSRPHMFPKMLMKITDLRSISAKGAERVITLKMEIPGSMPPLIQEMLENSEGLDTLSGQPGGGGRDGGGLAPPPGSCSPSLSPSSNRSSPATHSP
Nuclear respiratory factor 1 (Homo sapiens), sequence (Q16656 whole entry, looked up): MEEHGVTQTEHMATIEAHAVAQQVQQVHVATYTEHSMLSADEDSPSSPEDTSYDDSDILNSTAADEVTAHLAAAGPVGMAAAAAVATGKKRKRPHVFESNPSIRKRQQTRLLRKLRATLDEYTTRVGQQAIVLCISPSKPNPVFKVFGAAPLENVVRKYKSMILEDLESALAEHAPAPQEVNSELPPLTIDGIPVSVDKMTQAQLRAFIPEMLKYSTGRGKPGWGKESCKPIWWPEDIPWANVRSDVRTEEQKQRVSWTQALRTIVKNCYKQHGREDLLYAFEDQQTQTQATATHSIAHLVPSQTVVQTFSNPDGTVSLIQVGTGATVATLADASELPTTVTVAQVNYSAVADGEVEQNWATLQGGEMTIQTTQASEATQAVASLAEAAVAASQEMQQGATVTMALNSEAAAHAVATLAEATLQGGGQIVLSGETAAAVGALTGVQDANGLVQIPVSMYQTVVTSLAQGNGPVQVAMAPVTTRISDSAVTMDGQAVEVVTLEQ
human Peroxisome Proliferator-activated Receptor delta (PPARd), PPARD (gene 5467), sequence (Q03181 whole entry, looked up): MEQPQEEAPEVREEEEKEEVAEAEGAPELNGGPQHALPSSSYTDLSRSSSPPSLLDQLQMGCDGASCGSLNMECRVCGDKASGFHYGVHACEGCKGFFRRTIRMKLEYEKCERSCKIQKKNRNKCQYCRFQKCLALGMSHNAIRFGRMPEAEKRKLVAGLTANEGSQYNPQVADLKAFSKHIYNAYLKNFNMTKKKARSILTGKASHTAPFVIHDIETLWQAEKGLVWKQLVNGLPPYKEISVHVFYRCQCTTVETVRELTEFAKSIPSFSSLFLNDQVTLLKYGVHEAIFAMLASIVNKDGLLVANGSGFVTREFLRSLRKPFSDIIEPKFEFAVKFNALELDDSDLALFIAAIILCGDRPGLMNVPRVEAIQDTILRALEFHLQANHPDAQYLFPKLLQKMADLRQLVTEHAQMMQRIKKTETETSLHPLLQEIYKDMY

Consider `C=C(C)C(=O)OCCC(F)(F)C(F)(F)C(F)(F)C(F)(F)C(F)(C(F)(F)F)C(F)(F)F`, for which the compound was classed as inactive in assay [1], in assay [2], in assay [3], in assay [4], in [5] and in assay [6]. The outcome in [7], in assay [8], in [9], in [10], in assay [11] and in [12] was inactive. The outcome in assay [13], in [14] and in assay [15] was inactive.

One may read the AC50 as the midpoint of the concentration-response curve, whichever way the signal moves. `FC(F)(F)C(F)(F)C(F)(F)C(F)(F)C(F)(F)CCI`: the result in assay [1], in assay [2], in assay [3], in assay [4], in [6] and in assay [16] was inactive. The result in assay [7], in assay [8], in assay [17], in assay [9], in assay [10] and in assay [11] was inactive. The outcome in assay [18], in assay [13], in assay [15] and in assay [19] was inactive. The AC50 in [5] is 88.9 µM (active); in [13], 30 µM (active); in assay [14] it was 73 µM (active).

In the case of `Nc1ccc(S(=O)(=O)Nc2nccs2)cc1`, the result in [1], in [2], in [3], in assay [4], in assay [5] and in assay [16] was inactive. Moreover, the call in [20], in assay [10], in [14], in assay [15] and in assay [19] was inactive.

With `O=C(O)C(F)(OC(F)(F)C(F)(OC(F)(F)C(F)(F)C(F)(F)F)C(F)(F)F)C(F)(F)F` (stereo unspecified), the compound was classed as inactive in assay [1], in assay [2], in [3], in [4], in assay [5] and in assay [6]. Also, the result in [7], in assay [8], in assay [9], in assay [20], in [10] and in assay [11] was inactive. Besides, the compound was called inactive in assay [18], in assay [12], in assay [13], in assay [14], in assay [15] and in assay [19]. Besides, in assay [20], the AC50 was 108 µM (active).

Consider `CNC(=S)NC`, for which the outcome in [1], in assay [2], in assay [3], in [4], in assay [5] and in [6] was inactive. For the same compound, the compound was classed as inactive in assay [16], in assay [10], in assay [18], in [14] and in [15].

For `CCN(Cc1cccc(S(=O)(=O)O)c1)c1ccc(C(=C2C=CC(=[N+](CC)Cc3cccc(S(=O)(=O)O)c3)C=C2)c2ccc(O)cc2S(=O)(=O)[O-])cc1`, the compound was classed as inactive in assay [1], in [2], in [3], in [4], in assay [5] and in [6]. Further, the result in assay [20], in assay [10], in assay [14] and in [15] was inactive.

Take `C=CC(F)(F)C(F)(F)C(F)(F)C(F)(F)C(F)(F)C(F)(F)C(F)(F)C(F)(F)C=C`: the call in assay [1], in assay [2], in assay [3], in assay [4], in assay [5] and in assay [16] was inactive. In addition, the result in [7], in assay [8], in [9], in [10], in assay [11] and in assay [18] was inactive. For the same compound, the outcome in assay [13], in [14] and in assay [19] was inactive.

`CO[Si](OC)(c1ccccc1)c1ccccc1`: the compound was classed as inactive in [1], in assay [2], in [3], in assay [4], in assay [5] and in assay [16]. Further, the outcome in assay [7], in assay [9], in assay [11], in [18], in assay [12] and in assay [14] was inactive. Further, in assay [19], the compound was classed as inactive. Moreover, the AC50 in [8] was 34.8 µM (active); in [13], 37 µM (active); in assay [15] it was 15.4 µM (active).
